Laboratory results taken from the supplement of paper PMC11732987, “Enantioselective OTUD7B fragment discovery through chemoproteomics screening and high-throughput optimisation” (Communications Chemistry, 2025).

Assays:
Assay in all cases: log2 ratio of Biotin-Ahx-Ub-VS probe labelling (fragment/DMSO); higher = less target engagement (more negative = stronger competition), active = hit call of the paper (q ≤ 0.05, log2 ratio ≤ -1)
Conditions in all cases: compound concentration: 200 uM; treatment time: 3 h
USP42 = biological target: T1, USP42 (UniProt Q9H9J4)
T1 sequence (whole entry): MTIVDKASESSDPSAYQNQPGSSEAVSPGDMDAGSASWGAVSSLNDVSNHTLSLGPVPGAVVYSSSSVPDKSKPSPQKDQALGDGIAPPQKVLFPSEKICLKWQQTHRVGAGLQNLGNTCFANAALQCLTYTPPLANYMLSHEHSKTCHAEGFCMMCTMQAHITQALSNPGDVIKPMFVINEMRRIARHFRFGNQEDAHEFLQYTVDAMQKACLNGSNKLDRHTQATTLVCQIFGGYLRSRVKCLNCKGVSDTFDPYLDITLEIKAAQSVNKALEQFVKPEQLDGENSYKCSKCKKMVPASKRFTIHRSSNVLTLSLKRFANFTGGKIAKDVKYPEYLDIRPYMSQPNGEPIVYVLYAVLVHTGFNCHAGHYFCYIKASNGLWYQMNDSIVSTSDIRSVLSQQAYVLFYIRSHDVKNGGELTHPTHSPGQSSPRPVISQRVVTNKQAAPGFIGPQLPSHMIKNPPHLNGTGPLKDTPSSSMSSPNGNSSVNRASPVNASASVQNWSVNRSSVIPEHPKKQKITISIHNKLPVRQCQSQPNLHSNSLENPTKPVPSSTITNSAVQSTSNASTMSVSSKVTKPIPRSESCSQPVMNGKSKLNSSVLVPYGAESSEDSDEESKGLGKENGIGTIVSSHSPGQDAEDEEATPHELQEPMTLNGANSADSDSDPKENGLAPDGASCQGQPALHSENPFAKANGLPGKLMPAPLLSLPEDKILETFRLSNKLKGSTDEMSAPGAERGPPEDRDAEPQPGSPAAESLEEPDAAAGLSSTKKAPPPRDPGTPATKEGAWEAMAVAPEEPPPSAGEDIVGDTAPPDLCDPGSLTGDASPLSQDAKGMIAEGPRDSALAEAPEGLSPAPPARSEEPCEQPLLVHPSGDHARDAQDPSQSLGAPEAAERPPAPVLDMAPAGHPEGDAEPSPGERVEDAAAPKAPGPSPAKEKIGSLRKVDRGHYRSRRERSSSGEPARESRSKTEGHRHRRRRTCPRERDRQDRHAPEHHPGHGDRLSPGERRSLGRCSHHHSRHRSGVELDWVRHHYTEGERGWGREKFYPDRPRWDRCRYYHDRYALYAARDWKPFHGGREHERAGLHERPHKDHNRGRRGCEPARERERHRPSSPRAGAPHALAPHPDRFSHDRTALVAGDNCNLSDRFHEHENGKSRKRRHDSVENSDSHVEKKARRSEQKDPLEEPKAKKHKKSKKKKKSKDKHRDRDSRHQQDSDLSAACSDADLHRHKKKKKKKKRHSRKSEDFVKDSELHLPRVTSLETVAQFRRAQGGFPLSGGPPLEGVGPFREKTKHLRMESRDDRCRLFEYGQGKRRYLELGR
Procedure, shortened: (§1)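 Labelled DUBs from HEK293T lysate were NeutrAvidin-enriched, digested with LysC and trypsin, and run by diaPASEF LC-MS/MS. Before that, each 495 µg sample in Tris/CHAPS/IGEPAL buffer with protease inhibitors was treated in triplicate with fragment at 200 µM or vehicle for 3 h, then with Biotin-Ahx-Ub-VS at 0.5 µM final for 1 h. Values are average log2 ratios of fragment over vehicle by unpaired t-test, based on global-median-normalised Spectronaut label-free quantities from proteins with ≥2 unique peptides.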

USP46 = USP46 (UniProt P62068)
USP46, sequence (P62068 whole entry): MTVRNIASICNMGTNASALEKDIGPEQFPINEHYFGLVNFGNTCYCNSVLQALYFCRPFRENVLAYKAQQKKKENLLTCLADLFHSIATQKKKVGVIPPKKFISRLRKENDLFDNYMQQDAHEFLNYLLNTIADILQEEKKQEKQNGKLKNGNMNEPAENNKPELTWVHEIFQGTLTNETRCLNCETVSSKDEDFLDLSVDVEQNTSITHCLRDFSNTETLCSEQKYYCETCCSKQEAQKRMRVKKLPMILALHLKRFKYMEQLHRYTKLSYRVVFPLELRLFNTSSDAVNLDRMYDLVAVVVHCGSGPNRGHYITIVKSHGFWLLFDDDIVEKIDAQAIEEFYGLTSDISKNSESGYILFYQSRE
Procedure, shortened: as §1

USP47 = biological target: T2, USP47 (UniProt Q96K76)
T2 sequence (whole entry): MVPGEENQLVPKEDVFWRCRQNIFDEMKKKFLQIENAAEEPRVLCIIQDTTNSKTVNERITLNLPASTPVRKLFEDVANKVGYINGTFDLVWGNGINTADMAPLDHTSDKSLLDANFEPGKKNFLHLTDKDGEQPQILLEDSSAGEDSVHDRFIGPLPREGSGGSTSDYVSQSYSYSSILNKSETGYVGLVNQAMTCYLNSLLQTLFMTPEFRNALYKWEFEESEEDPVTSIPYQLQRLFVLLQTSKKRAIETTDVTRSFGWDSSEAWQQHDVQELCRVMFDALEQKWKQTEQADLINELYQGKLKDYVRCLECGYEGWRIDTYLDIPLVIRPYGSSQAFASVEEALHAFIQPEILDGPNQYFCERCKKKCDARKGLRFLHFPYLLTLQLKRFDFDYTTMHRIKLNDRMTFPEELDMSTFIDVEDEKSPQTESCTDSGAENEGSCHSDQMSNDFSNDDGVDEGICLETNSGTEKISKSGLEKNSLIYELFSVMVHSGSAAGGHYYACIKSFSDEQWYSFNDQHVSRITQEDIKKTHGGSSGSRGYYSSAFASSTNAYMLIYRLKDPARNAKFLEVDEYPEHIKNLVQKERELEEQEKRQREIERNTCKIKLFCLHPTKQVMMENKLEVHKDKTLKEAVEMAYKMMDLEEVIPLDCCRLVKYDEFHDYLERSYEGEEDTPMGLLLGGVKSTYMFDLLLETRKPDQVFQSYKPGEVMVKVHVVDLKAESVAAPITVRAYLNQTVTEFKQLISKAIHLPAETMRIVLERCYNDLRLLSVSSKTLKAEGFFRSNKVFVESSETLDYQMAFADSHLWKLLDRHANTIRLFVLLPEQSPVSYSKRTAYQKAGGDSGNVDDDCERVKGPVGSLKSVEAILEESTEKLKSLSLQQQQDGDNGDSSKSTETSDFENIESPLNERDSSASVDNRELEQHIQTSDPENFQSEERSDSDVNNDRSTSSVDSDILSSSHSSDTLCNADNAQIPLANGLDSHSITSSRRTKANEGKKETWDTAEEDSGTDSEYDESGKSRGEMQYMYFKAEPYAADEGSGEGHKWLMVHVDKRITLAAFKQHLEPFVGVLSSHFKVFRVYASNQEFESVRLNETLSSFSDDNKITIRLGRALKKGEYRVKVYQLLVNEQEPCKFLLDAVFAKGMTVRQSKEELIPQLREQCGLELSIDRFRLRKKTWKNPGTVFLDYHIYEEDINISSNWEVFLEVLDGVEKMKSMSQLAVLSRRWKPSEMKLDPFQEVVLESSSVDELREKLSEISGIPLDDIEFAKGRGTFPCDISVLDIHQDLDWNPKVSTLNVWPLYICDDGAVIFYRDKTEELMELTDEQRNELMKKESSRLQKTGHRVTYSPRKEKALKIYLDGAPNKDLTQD
Procedure, shortened: as §1

USP48 = biological target: T3, USP48 (UniProt Q86UV5)
T3 sequence (whole entry): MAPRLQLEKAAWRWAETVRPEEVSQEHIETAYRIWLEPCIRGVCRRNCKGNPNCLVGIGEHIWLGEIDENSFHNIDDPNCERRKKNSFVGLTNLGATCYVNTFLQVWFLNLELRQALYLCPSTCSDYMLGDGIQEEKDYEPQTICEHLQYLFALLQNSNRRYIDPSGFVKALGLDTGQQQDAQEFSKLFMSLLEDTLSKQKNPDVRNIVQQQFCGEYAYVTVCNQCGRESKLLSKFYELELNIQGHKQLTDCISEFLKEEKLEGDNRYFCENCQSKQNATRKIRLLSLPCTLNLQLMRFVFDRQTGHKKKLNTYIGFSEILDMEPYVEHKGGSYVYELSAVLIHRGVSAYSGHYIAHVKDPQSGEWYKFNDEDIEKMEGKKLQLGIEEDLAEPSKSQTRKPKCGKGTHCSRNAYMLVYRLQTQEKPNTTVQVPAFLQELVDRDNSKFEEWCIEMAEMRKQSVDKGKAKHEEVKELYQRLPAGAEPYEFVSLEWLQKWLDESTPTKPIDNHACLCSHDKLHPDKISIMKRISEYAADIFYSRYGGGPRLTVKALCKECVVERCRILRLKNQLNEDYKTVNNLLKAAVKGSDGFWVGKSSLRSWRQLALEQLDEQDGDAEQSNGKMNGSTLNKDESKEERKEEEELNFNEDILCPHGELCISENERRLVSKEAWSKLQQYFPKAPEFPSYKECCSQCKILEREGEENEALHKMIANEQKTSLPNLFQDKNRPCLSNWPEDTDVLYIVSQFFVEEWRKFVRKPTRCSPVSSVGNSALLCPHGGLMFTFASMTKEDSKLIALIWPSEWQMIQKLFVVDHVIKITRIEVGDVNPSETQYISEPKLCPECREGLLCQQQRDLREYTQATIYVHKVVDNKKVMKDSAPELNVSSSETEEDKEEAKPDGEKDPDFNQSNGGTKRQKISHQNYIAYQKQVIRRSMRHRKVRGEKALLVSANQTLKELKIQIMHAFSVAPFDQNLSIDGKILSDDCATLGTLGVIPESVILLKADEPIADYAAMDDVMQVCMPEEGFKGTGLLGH
Procedure, shortened: as §1

USP5 = biological target: T4, USP5 (UniProt P45974)
T4 sequence (whole entry): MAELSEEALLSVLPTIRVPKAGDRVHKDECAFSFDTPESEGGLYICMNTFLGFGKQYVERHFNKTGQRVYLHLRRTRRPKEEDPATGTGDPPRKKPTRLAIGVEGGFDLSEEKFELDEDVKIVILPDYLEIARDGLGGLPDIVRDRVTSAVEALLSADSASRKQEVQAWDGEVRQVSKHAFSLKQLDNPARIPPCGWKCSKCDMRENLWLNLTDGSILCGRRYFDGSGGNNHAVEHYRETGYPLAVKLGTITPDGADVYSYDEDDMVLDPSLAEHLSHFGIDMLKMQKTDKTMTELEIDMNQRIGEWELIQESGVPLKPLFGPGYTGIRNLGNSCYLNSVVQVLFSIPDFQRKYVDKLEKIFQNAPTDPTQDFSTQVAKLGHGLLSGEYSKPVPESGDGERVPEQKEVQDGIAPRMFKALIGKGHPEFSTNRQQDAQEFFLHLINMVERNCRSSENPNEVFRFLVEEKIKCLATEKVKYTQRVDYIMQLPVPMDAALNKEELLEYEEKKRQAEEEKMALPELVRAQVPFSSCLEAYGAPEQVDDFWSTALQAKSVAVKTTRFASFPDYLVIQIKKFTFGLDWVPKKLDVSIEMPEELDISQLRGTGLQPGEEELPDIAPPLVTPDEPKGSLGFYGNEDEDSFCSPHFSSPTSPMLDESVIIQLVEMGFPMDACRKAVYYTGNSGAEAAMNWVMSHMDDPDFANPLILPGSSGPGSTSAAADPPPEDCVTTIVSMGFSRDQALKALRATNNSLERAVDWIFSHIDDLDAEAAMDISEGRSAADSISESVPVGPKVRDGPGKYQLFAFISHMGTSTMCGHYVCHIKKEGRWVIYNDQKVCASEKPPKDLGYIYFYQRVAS
Procedure, shortened: as §1

USP54 = USP54 (UniProt Q70EL1)
USP54, sequence (Q70EL1 whole entry): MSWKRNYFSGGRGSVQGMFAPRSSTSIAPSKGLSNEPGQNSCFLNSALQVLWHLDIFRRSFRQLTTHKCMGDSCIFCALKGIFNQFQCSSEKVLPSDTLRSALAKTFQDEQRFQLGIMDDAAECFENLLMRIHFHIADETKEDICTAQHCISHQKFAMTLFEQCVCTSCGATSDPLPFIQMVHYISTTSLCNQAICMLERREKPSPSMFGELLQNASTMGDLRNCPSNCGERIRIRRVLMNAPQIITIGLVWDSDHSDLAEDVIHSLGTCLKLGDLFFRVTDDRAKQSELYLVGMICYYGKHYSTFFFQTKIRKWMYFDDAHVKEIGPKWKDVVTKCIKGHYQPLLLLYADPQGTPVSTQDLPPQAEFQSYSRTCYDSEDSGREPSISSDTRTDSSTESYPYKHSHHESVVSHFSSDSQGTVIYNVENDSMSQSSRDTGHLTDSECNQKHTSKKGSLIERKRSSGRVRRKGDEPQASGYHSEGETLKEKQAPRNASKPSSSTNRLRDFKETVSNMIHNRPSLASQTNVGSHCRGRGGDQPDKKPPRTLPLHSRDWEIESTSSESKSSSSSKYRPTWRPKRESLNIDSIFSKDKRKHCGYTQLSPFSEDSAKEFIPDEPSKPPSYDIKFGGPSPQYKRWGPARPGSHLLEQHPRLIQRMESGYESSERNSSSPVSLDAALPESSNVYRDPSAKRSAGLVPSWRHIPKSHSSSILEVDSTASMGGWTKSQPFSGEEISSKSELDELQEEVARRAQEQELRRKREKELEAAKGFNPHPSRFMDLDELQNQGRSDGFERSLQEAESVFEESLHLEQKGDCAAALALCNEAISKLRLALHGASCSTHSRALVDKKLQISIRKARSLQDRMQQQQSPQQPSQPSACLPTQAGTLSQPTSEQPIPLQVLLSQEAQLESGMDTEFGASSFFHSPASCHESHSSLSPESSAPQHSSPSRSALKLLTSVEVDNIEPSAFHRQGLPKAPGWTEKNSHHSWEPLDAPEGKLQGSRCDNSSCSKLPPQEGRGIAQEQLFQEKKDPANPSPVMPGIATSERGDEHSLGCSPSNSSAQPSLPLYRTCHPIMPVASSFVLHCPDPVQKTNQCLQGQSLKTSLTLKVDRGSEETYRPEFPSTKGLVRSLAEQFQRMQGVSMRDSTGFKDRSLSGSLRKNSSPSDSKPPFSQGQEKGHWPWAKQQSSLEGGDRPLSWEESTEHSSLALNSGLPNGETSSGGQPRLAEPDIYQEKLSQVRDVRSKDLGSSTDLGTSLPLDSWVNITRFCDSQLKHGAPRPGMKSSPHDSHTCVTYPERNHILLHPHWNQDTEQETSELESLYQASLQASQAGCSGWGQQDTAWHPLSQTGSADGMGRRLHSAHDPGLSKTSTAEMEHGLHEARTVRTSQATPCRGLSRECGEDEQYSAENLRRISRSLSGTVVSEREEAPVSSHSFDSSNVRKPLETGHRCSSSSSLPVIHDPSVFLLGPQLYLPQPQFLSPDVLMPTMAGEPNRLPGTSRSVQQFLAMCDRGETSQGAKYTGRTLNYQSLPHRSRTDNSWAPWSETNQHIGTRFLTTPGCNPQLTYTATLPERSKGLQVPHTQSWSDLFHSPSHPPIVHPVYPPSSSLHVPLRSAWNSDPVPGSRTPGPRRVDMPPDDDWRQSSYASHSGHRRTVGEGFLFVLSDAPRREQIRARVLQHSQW
Procedure, shortened: as §1

USP7 = USP7 (UniProt Q93009)
USP7, sequence (Q93009 whole entry, looked up): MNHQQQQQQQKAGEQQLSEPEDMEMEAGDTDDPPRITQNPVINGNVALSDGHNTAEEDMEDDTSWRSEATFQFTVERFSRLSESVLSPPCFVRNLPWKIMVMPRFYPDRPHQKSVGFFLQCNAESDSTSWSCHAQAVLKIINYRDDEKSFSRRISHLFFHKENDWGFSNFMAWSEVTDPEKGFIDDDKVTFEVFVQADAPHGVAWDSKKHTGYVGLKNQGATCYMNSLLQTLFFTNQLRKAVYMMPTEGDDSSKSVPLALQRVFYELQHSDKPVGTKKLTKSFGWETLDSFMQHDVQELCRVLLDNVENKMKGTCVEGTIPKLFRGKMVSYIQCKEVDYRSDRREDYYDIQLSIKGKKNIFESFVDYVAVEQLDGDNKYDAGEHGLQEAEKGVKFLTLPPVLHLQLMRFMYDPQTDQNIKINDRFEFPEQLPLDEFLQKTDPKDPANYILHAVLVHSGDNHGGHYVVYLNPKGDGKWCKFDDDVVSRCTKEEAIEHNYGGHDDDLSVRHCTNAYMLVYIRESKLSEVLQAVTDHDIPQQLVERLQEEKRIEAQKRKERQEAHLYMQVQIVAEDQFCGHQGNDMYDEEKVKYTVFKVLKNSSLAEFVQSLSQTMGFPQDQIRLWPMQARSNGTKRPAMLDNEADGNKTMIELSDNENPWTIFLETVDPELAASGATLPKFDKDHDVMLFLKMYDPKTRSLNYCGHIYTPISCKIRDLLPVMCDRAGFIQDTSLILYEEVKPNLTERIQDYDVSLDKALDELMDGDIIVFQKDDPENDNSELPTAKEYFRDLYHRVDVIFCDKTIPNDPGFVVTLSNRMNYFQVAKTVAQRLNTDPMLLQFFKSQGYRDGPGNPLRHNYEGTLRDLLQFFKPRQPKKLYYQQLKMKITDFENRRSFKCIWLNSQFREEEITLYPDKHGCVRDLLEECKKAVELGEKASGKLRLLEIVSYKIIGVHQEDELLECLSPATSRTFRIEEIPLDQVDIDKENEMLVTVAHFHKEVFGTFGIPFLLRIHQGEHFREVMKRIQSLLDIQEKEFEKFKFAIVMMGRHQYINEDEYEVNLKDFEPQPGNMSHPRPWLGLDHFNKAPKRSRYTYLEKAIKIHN
Procedure, shortened: as §1

USP8 = biological target: T5, USP8 (UniProt P40818)
T5 sequence (whole entry): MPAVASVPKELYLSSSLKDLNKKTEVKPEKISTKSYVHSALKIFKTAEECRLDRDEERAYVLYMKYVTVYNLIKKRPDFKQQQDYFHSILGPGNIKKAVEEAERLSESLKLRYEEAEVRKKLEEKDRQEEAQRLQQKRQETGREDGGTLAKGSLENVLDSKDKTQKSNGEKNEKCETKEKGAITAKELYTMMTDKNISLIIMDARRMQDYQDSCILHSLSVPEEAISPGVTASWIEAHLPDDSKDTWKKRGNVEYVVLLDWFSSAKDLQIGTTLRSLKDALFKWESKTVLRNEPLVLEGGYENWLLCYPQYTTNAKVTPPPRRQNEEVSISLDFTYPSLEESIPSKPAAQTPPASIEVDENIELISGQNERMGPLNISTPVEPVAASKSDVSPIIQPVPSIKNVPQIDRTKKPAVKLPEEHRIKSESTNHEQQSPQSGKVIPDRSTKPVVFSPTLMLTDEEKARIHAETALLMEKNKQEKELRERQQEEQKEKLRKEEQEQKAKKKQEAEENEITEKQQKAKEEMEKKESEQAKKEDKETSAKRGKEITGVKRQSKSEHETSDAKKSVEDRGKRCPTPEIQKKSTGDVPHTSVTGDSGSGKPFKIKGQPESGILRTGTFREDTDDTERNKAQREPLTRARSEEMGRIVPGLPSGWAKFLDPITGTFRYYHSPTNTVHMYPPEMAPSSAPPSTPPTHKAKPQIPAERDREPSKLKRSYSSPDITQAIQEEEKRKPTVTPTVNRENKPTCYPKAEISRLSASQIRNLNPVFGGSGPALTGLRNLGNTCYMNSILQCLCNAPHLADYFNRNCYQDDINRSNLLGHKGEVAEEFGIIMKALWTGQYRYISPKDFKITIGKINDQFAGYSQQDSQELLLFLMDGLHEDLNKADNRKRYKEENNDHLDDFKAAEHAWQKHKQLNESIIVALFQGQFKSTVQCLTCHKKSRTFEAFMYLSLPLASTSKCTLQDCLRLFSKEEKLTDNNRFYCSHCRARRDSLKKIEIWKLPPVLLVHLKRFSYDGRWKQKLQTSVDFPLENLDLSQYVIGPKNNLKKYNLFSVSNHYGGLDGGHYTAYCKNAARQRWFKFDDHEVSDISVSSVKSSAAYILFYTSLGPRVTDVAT
Procedure, shortened: as §1

Measured: log2 ratio of Biotin-Ahx-Ub-VS probe labelling

O=C(CCl)N[C@H]1CC[C@@H](CO)CC1
inactive: USP42 0.163 | USP46 -0.593 | USP47 -0.113 | USP48 -0.534 | USP5 -0.644 | USP54 1 | USP7 -0.752 | USP8 -0.969
